Screening results from PubChem.
Anthrax LF inh2: inhibitors of Bacillus anthracis lethal factor protease | P15917 | multiplex microsphere protease cleavage assay, LF | inhibition, % at 10 µM | 360,000 tested, 0.12% active | AID 588501; also: plate controls were buffer without enzyme for full effect and enzyme alone for no effect
BoNT A protease: inhibitors of Botulinum neurotoxin A light chain protease. multiplex microsphere protease substrate cleavage, flow cytometry. inhibition, % at 10 µM. 360,000 tested, 0.17% active; also: plate controls were buffer without enzyme for full effect and enzyme alone for no effect
Bead autofluor: compound fluorescence in toxin protease inhibitor counterscreen. compound autofluorescence counterscreen, microsphere flow cytometry; hits give high values. fluorescence intensity (concentration not given with the values). 360,000 tested, 3.1% active; in the data active = fluorescence intensity above about 16000; inconclusive = no clear call, values can overlap the other calls
SSB-PriA inh: inhibitors of Klebsiella pneumoniae PriA binding to SSB C-terminal tail; AlphaScreen SSBct-PriA binding, biotinylated peptide; inhibition, % at 33 µM; 430,000 tested, 0.6% active; AID 1272365; in the data active = inhibition mostly above about 37%, no sharp cut-off; inactive = mostly below about 20%;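 also: plate controls were negative control peptide for no effect and reference peptide for full effect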
BoNT F protease: BoNT F light chain protease inhibition | Multiplex microsphere protease cleavage assay, flow cytometry | AID 588497 | inhibition, % at 10 µM | 360,000 tested, 0.22% active; in the data active = inhibition above about 35%, passing the limit was not always enough; inconclusive = no clear call, values can overlap the other calls; also: plate controls were buffer without enzyme for full effect and enzyme alone for no effect
* marks the source's active call; other numbers are inactive results; u = inconclusive; x = no result shown; ! = repeats disagree. Only some compounds are listed: those with a hit (about 3.1% of all), similar ones and a draw of the others. Rule as the data show it, unless noted: active = inhibition above about 30%; inconclusive = no clear call, values can overlap the other calls; inactive = below that.

SMILES	Anthrax LF inh2	BoNT A protease	Bead autofluor	SSB-PriA inh	BoNT F protease
CCCOc1ccc(C(CC(=O)O)NC(=O)C23CC4CC(CC(C4)C2)C3)cc1 (stereo not drawn)	-1	0	23418*	-10	0
c1csc(-c2nnc(Cc3cccc4ccccc34)o2)c1	-3	u	23714*	-6	-6
COC(=O)c1ccc(C(=O)NC(=S)Nc2sc3c(c2C#N)CCCCC3)cc1	x	x	x	-14	x
COc1cccc(Cn2cnc3c(-c4ccccc4)csc3c2=O)c1	x	x	x	-11	x
C=C(C)Cn1c(N2CCN(c3ccc(OC)cc3)CC2)nc2c1c(=O)n(C)c(=O)n2C	0	0	3887	-7	-2
COc1cc(OC)cc(C(=O)N2CCN(C3CCCCC3)CC2)c1	-3	-1	3788	-3	5
CCC(Sc1nc2cc3c(cc2c(=O)n1Cc1ccco1)OCO3)C(=O)Nc1ccccc1OC (stereo not drawn)	-1	u	23027*	1	-1
N#Cc1nc(-c2ccccc2F)oc1N1CCCCCC1	x	x	x	86*	x
O=[N+]([O-])c1ccccc1OCCOc1ccccc1[N+](=O)[O-]	1	0	4435	-25	-5
COc1cc(C(=O)NC(=S)Nc2ccc(Cl)c(C(=O)O)c2)cc(OC)c1OC	-3	0	3734	-13	1
O=C(Nc1ccccc1C(=O)NCc1ccccc1)c1ccccc1Br	-3	-1	10030	-20	7
Cc1c(Cl)cccc1NC(=O)CCC(=O)NNC(=O)c1ccco1	0	-1	16503*	-6	-2
OC(COCc1ccccc1)Cn1cnc2ccccc21 (stereo not drawn)	0	u	16259*	0	-1
O=C(Nc1nc(-c2ccccn2)cs1)[C@@H]1CCCN1S(=O)(=O)c1cccs1	x	x	x	91*	x
CCOC(=O)C1CCN(C(=O)c2ccccc2NC(C)=O)CC1	-5	0	2982	-12	1
O=C(Nc1nnc(Cc2cccs2)o1)c1ccc(S(=O)(=O)N2CCOCC2)cc1	x	x	x	79*	x
C[C@H]1CCCN(S(=O)(=O)c2ccc(C(=O)Nc3nnc(Cc4cccs4)o3)cc2)C1	x	x	x	91*	x
COc1ccc(S(=O)(=O)Cc2ccccc2)cc1N	0	-2	23710*	-8	-5
CCOC(=O)Cn1c(=O)sc2ccccc21	0	1	23284*	-11	1
O=C1Nc2ccccc2N=C(c2ccccc2)C1N1CCOCC1 (stereo not drawn)	-2	u	21946*	-3	-1
Clc1cccc(Oc2ncc(CN3CCOCC3)s2)c1	1	2	21630*	-11	4
CSc1ccc(C=NNC(=O)c2ccc(C)c(C)c2)cc1	x	x	x	1	x
COc1cccc(OCc2nnc(SCC(=O)NCc3ccco3)n2C)c1	3	1	4250	12	12
C=CCc1cc(OC)ccc1OCC(O)CN1CCN(c2ccc(OC)cc2)CC1 (stereo not drawn)	-2	u	22414*!	30	-13
Cc1nc(SCC(=O)NCCc2ccccc2)c2oc3ccccc3c2n1	5	1	16266*	-6	-2
SMILES	Anthrax LF inh2	BoNT A protease	Bead autofluor	SSB-PriA inh	BoNT F protease
O=C(/C=C/c1ccc2c(c1)OCO2)NCCSc1ncc(-c2ccc(Cl)cc2)[nH]1	x	x	x	38*	x
O=C(NNC(=O)c1ccc(S(=O)(=O)N2CCOCC2)cc1)c1ccccc1	-4	2	3693	-6	45*
Cn1c2ccccc2c2nnc(SCC(=O)NC3CCCC3)nc21	-6	-2	3743	-2	9
CCOC(=O)C(C)Sc1ncnc2nc[nH]c12 (stereo not drawn)	-3	u	24038*	-11	-3
C=CCn1c(CSc2nc3ccccc3s2)nnc1SC/C=C/c1ccccc1	x	x	x	-4	x
O=C(NCCn1ncccc1=O)c1ccc2ccccc2n1	x	x	x	-6	x
CCOC(=O)C1CCN(Cc2c(F)cccc2Cl)CC1	0	-5	25112*	-24	-6
Cc1ccccc1-c1cc(C(=O)NN=Cc2cccnc2)c2ccccc2n1	x	x	x	4	x
O=C(O)c1ccc(O)c2ncccc12	9	-1	4534	x	3
CCOc1ccccc1C1C(C#N)=C(N)Oc2cc(C)n(C)c(=O)c21 (stereo not drawn)	0	u	21644*	-11	5
CN1CCN(c2ccc(C(=O)c3ccc(Br)cc3)cc2[N+](=O)[O-])CC1	-2	-1	2239	43*	6
O=C(Cn1c(C2CC2)nc2c(cnn2-c2ccccc2)c1=O)N1CCOCC1	x	x	x	-16	x
Cc1cc(C(=O)CN2C(=O)NC(Cc3c[nH]c4ccccc34)C2=O)c(C)n1C (stereo not drawn)	-4	-4	23788*	-2	-9
Cc1ccc(S(=O)(=O)N2CCC(C(=O)NCCCN3CCCCCC3)CC2)cc1	-2	2	24422*	19	-10
O=c1cc(-c2ccncc2)nc[nH]1	x	x	x	-21	x
